Bioassay records as filed in PubChem.
The list is not random: actives were taken first. Their share in the collection is about 4.8%.
USP1-UAF1 inh: blocks the human USP1/UAF1 deubiquitinase complex; 390,000 tested, 0.23% active; Potency, µM (top dose mostly 57.1 µM), most hits filed as inhibitors; O94782; recombinant USP1/UAF1, Ub-Rhodamine cleavage fluorescence; AID 743255; note: nearly all actives have a fitted effect of over 60% in size
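1 nM enzyme complex + cpd, 15 min RT; start with Ub-Rho 150nM final; kinetic fluorescence ex 480/em 540, 6 reads q60 s. Buffer 50mM HEPES pH 7.8, 0.5mM EDTA, 0.1 mg/ml BSA, 1mM TCEP, 0.01% Tween-20.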
USP2a inh: blocks human ubiquitin-specific protease USP2a; O75604; USP2 core, Ub-CHOP2 coupled fluorogenic reporter, 485/531; Potency, µM (top dose mostly 38.3 µM), most hits filed as inhibitors; 330,000 tested, 0.01% active
Target sequence (O75604 whole entry, looked up): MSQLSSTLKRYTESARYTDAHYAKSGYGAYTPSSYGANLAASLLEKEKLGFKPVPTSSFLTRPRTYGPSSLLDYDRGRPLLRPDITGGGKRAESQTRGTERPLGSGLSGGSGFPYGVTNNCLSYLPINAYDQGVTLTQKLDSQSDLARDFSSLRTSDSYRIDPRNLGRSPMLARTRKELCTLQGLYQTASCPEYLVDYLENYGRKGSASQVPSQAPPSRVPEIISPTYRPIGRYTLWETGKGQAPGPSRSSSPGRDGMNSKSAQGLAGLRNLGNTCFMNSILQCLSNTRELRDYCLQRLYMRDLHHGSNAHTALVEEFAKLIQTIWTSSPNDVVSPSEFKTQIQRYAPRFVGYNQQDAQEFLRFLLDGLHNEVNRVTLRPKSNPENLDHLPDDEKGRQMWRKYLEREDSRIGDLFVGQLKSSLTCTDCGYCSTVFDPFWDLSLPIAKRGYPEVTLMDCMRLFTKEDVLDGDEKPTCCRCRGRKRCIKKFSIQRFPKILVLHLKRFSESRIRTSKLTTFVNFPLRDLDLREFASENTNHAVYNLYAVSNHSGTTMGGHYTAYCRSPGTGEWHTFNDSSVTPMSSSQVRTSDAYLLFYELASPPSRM
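Deubiquitinase activity read as fluorescence (485/531 nm) after Ub-CHOP2 cleavage activates the enterokinase reporter on its substrate; USP2 core 10nM, Ub-CHOP2 and substrate 25nM each, 30min compound preincubation then 60min RT; data normalized to NEM, curves fitted.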
S2 tox: cell viability loss in ATXN counter-screen. S2 cells (HEK-293 line with an ATXN2-luciferase reporter) viability, CellTiter-Fluor protease fluorescence, 24 h. Potency, µM (titrated, usually from 56.7 µM), hits mostly cytotoxic. 400,000 tested, 0.49% active. AID 651635; note: nearly all actives have a fitted effect of over 40% in size
IL-1B inflam inh: inflammasome signaling inhibition, IL-1 beta readout; THP-1 LPS/ATP IL-1B secretion, AlphaLISA, 16 h; active compounds read low; activity change, % at 57.5 µM; 360,000 tested, 4.7% active; in the data active = activity change below about -50%; inconclusive = mostly about -30% to -49%
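THP-1 cells pretreated 1 hr with compounds (up to 57.5 uM final), then stimulated with LPS (250 ng/mL final) plus ATP (1.25 mM final); secreted IL-1B measured by AlphaLISA after 16 hr, decreased signal indicating inhibition.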
ATXN2 expr inh: inhibitors of ATXN2 expression | 360,000 tested, 0.72% active | HEK-293 ATXN2-luciferase reporter, luminescence, 24 h | Potency, µM (highest dose often 57 µM), usual class: inhibitors; note: nearly all actives have a fitted effect of over 55% in size
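qHTS (up to 57 uM final) was run with 24 h compound exposure of reporter cells at 37 °C. Each well was multiplexed: SteadyGlo luminescence measured ATXN2-luciferase expression after a fluorogenic Gly-Phe-AFC viability readout (25 uM final).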
Hits are given with their value; n = inactive; u = inconclusive; x = no result given; [ ] = remark or other dose. Unless noted, calls come from the whole dose curve; as a rule, active = well fitted curve in the direction sought with a large enough effect; inconclusive = small, poorly fitted or top-dose-only effect, or another doubt; inactive = no such curve, though single readings can be large; an effect the other way counts as inactive or inconclusive.

SMILES	USP1-UAF1 inh	USP2a inh	S2 tox	IL-1B inflam inh	ATXN2 expr inh
Cc1ncc2c(c1CNS(=O)(=O)N(C)C)CCN(C(=O)c1ccc(-c3ccc(F)cc3)cc1)C2	x	x	n	x	x
O=C(COC(=O)c1ccc(Cl)c([N+](=O)[O-])c1)NC1CCCC1	n	n	n	n	n
COc1ccc(/C=N/Nc2cc(C)nc3ccc(Br)cc23)cc1	n	n	u	-101	u
O=c1c2oc3ccccc3c2n(Cc2cccc(Cl)c2)c(=O)n1Cc1ccco1	n	x	n	x	n
COCCNCC(=O)Nc1ccc(C)c(S(=O)(=O)N2CCCCC2)c1	n	n	u	n	n
Cc1cc(N(C)C)cc(C)c1N=Nc1cc[n+]([O-])cc1	n	x	11µM	n	x
O=[N+]([O-])c1ccc(Cl)c(-c2ccc(/C=N/n3cnnc3)o2)c1	n	n	n	n	n
CCCCCCCCCCOC(=O)Cn1c(COc2ccccc2OC)[n+](C)c2ccccc21	u	u	u	-91	u
O=C(CSc1ccccn1)Nc1nonc1[N+](=O)[O-]	n	n	13µM	-99	x
Cc1ccc(CNC(=O)c2sc3nc[nH]c(=O)c3c2C)cc1	n	x	x	x	x
COc1ccc(C(=O)c2sc(Nc3cc(Cl)ccc3C)nc2N)cc1OC	n	x	n	x	u
COC(=O)c1c(NC(=O)c2ccc(S(=O)(=O)N3CC(C)OC(C)C3)cc2)sc2c1CCN(C)C2 (stereo not drawn)	n	x	x	n	x
Cc1cnc(C)c(-c2cc(F)cc3c2OC(CNC(=O)Cc2c(C)noc2C)C3)n1 (stereo not drawn)	x	x	n	x	x
Cc1ccccc1CNC(=O)C1CCN(S(=O)(=O)Cc2ccccc2)CC1	n	x	n	x	n
O=C(O)CC1Sc2nnc(COc3ccc(Cl)cc3)n2N=C1c1ccccc1 (stereo not drawn)	n	n	n	n	n
CC1=CC(C)(C)Nc2ccc(OC(=O)CN3C(=O)c4cccc5cccc(c45)C3=O)cc21	u	n	n	-106.6	u
O=C1c2ccccc2C(=O)C12OC2c1ccc(Cl)cc1Cl (stereo not drawn)	n	n	u	-101	u
CN1CCc2nc3ccc(Cl)cc3c(-c3ccccc3Cl)c2C1	n	n	n	-56	n
COc1ccccc1CNC(=O)COC(=O)c1ncc(Cl)c(Cl)c1Cl	n	n	n	n	n
O=C(NCc1c(Cl)cccc1Cl)c1[nH]c(C(F)(F)F)nc1-c1ccccc1	x	x	n	n	n
COc1ccc2cc3c(N)c(C(=O)N4CCCC4)sc3nc2c1	n	n	n	-68.7	n
OC(c1ccccc1)(c1ccccc1)C1CCN(CCCOc2ccc(F)cc2)CC1	x	x	u	-53.1	u
Cc1ccc2nc3cc([N+](=O)[O-])cc([N+](=O)[O-])c3cc2c1	n	n	7.94µM	-72.7	7.52µM
O=S(=O)(NCCC1=CCCCC1)c1ccc(OC(F)(F)F)cc1	n	n	n	-91	n
COc1cc(OC)cc(-c2cc3nc(C)c(CCC(=O)NCc4ccccc4)c(C)n3n2)c1	u	n	u	u	8.9µM
SMILES	USP1-UAF1 inh	USP2a inh	S2 tox	IL-1B inflam inh	ATXN2 expr inh
COc1ccccc1CNc1ncnc2onc(-c3ccc(Cl)cc3)c12	n	x	n	x	n
O=C(C[C@@H]1C=C[C@H](NC(=O)Cc2ccccn2)[C@@H](CO)O1)NCCc1ccccc1	x	x	x	-98	x
COC(=O)CSc1nnc(COc2ccc([N+](=O)[O-])cc2)n1C	n	n	n	n	n
Cc1ccccc1N1CC(c2nc3ccccc3n2CCC2CCCCC2)CC1=O (stereo not drawn)	n	x	x	x	u
CC(C)C[C@@H]1NC(=O)[C@H](C(C)C)NC(=O)c2cc([N+](=O)[O-])cc(I)c2NCC[C@@H](C(N)=O)NC1=O	n	n	n	n	n
CC(=O)Nc1ccc(-c2ccnc3c2CC(C)(C(=O)Nc2ccc(Cl)c(C(F)(F)F)c2)O3)cc1 (stereo not drawn)	x	x	13µM	n	20µM
CCC[C@H](NC(=O)C(C#N)=Cc1cccc(Br)n1)c1ccccc1	x	x	x	x	10.9µM
CN1CCN(c2nc(-c3cccnc3)nc3scc(-c4ccccc4)c23)CC1	n	n	x	-52	n
Cc1ccc(N2C(=O)CSC23C(=O)N(CC(=O)NCc2ccccc2)c2ccccc23)cc1C (stereo not drawn)	n	x	n	x	n
Cc1cc(C)cc(NC(=O)CSc2nnc(CNC(=O)c3ccco3)n2C)c1	n	n	n	n	n
COc1ccc(NC(=O)CSCc2cc(=O)c3cc(C)ccc3[nH]2)cc1	n	x	n	x	n
O=C(/C=C/c1cccc(O)c1)c1ccc(N2CCOCC2)cc1	n	n	u	-94	x
O=C(c1ccc(-c2ccc([N+](=O)[O-])cc2)o1)N1CCCC(C(F)(F)F)C1 (stereo not drawn)	n	n	n	-53	n
CC(C)[C@H](NC(=O)CCCn1nnc2ccccc2c1=O)C(=O)O	n	n	n	-73.5	n
O=C1N(Cc2cccc(Cl)c2)C[C@@H]2C[C@@H](c3cccn3-c3cccnc3)N3CCC[C@@]123	n	n	u	-56	u
O=C(N/N=C/C(Br)=C/c1ccccc1)c1cccs1	u	n	n	u	n
Cc1ccc(C)c(C(O)c2ncc(-c3cccc(C(F)(F)F)c3)[nH]2)c1 (stereo not drawn)	x	x	u	-53.7	n
CC1(C)CO[C@@H](CC(=O)O)CN1	x	x	n	x	n
Fc1ccc2c(c1)Sc1ccc(Cl)cc1CC2N1CCN(CCC2OCCO2)CC1 (stereo not drawn)	n	x	n	-75	n
Cn1cc([C@@H]2C[C@H]3CN(Cc4cccc(Cl)c4)C(=O)[C@]34CCCN24)c(-c2ccccc2)n1	n	n	u	-80	u
COc1ccc(-c2nc(C#N)c(N3CCCCC3)o2)cc1	n	n	x	n	n
CC(NC(=O)Cn1ccsc1=N)C12CC3CC(CC(C3)C1)C2 (stereo not drawn)	n	n	n	-59	n
O=C(CNC(=O)c1ccc(Br)cc1)c1ccccc1	n	n	n	-65.4	n
CCOc1ccccc1NC(=O)/C=C/C(N)=O	n	n	x	-103	u
O=C(c1ccccc1)c1cccc(NC(=O)c2ccc(Br)o2)c1	n	n	n	-64	n
CCc1ccc2[nH]c(=O)c(CN(Cc3ccccc3OC)C(=O)Nc3ccccc3OC)cc2c1	n	n	n	-60.3	n
CC(C)Oc1ccc(CNC(=O)C2COc3ccccc3C2)cc1 (stereo not drawn)	n	x	n	x	n
Cc1ccc(C2(C)NC(=O)N(CC(=O)N3CCN(C(=O)c4cccs4)CC3)C2=O)cc1 (stereo not drawn)	n	n	n	n	n
CC1(C)N=C(SCC(=O)Nc2ccccc2)C(c2ccc(Cl)cc2)=N1	n	n	u	-93	u
COc1ccc2nc(NC(=O)c3ccc(S(=O)(=O)N4CCCC(C)C4)cc3)sc2c1 (stereo not drawn)	n	x	n	x	n
